Laboratory results taken from PubChem BioAssay (Tox21).
Records with an inconclusive call do not appear. Where a call stands in place of a potency, no number is given. Unmarked numbers belong to inactive results. Calls of active or inactive are those of the source. Unless noted, calls come from the whole dose curve; as a rule, active = well fitted curve in the direction sought with a large enough effect in the repeat runs; inconclusive = weak or mixed curves; inactive = no such curve, though single readings can be large; an effect the other way counts as inactive or inconclusive.

Assays:
[1] = target: Retinoic acid receptor RXR-alpha (Homo sapiens) (UniProt P19793); experiment: qHTS assay to identify small molecule agonists of the RXR signaling pathway (AID 1159527; calls by dose curve; note: nearly all actives have a fitted effect of over 35% in size)
Sequence of Retinoic acid receptor RXR-alpha (Homo sapiens) (P19793 whole entry, looked up): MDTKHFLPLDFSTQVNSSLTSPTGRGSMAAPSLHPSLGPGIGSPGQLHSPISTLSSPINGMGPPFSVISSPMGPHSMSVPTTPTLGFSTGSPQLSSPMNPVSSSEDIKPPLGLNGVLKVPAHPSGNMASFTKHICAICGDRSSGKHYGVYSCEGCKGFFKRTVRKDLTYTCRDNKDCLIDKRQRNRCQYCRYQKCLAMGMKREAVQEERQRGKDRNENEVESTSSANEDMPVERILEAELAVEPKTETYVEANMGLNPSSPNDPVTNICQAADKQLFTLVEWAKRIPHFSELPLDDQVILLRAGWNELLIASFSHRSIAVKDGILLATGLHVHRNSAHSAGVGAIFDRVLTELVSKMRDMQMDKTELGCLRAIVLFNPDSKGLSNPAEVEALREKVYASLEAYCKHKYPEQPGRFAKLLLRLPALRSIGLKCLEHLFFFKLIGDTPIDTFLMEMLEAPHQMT
Method in brief: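 Agonist mode; 9-cis retinoic acid positive control. HEK 293T UAS-bla reporter cells, 2% charcoal-stripped FBS, 16 hr compound exposure at 37 C/5% CO2. LiveBLAzer B/G FRET substrate 2 hr RT; ex 405, em 460/530 nm.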

[2] = qHTS assay to identify small molecule antagonists of the retinoid acid receptor (RAR) signaling pathway - cell viability counter screen (AID 1159551); note: nearly all actives have a fitted effect of over 35% in size
Method in brief: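 Viability of C3RL4 cells is quantified from ATP by luminescence after 6 h treatment at 37 C with compounds and 1 uM retinol.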

[3] = qHTS assay to identify small molecule antagonists of the retinoic acid receptor (RAR) signaling pathway (AID 1159552; note: nearly all actives have a fitted effect of over 50% in size)
Method in brief: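 Luminescence from a RARE luciferase reporter in C3RL4 cells served as read-out. Cells received compounds together with 1 uM final retinol and incubated 6 hr at 37 C before detection reagent was added for 30 min at room temperature.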

[4] = qHTS assay to identify small molecule agonists of the retinoic acid receptor (RAR) signaling pathway (AID 1159553)
Method in brief: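 Compounds dissolved in DMSO were pinned onto C3RL4 cells seeded the previous day, and plates were held 6 hr at 37 C. RARE-driven luciferase output was then read by luminescence.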

[5] = qHTS assay to identify small molecule antagonists of the estrogen related receptor (ERR) signaling pathway from Tox21 library - cell viability counter screen (AID 1224834); note: nearly all actives have a fitted effect of over 30% in size
Method in brief: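 In this quantitative HTS format, ERR cells receive compounds in DMSO and are incubated for 17.5 h at 37 C. Live-cell protease activity is then detected with CellTiter-Fluor.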

[6] = qHTS assay to identify small molecule agonists of the constitutive androstane receptor (CAR) signaling pathway - cell viability counter screen (AID 1224836); note: series mostly up to about 92 µM; nearly all actives have a fitted effect of over 45% in size
Method in brief: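 Viability read-out: CellTiter-Fluor fluorescence after 23 h compound exposure at 37 C/5% CO2 in double-stable HepG2-CYP2B6-hCAR cells, with PK11195 present at 0.75 uM final; compounds tested in 15-point titration.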

[7] = qHTS assay to identify small molecule antagonists of the constitutive androstane receptor (CAR) signaling pathway - cell viability counter screen (AID 1224837); note: series mostly up to about 92 µM; nearly all actives have a fitted effect of over 45% in size
Method in brief: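 In quantitative HTS format, compounds at 15 concentrations were applied to HepG2 cells double-transfected with hCAR and CYP2B6-2.2kb under 50 nM CITCO stimulation; live-cell protease activity was read after 23 hr via CellTiter-Fluor.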

[8] = target: Nuclear receptor subfamily 1 group I member 3 (Homo sapiens) (UniProt Q14994); experiment: qHTS assay to identify small molecule antagonists of the constitutive androstane receptor (CAR) signaling pathway (AID 1224838); note: nearly all actives have a fitted effect of over 40% in size; note: potency is the fitted concentration of half-maximal effect
Sequence of Nuclear receptor subfamily 1 group I member 3 (Homo sapiens) (Q14994 whole entry, looked up): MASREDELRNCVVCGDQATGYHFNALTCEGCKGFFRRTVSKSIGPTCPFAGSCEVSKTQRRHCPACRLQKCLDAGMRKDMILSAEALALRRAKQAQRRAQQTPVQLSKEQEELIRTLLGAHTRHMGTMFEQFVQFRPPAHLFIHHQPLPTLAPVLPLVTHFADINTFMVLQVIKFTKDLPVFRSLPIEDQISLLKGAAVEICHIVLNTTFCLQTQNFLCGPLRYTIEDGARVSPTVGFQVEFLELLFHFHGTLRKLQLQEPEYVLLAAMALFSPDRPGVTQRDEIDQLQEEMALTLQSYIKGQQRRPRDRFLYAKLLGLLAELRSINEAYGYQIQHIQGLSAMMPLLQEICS
Method in brief: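 CITCO-stimulated (50 nM final) HepG2 cells stably transfected with hCAR and CYP2B6-2.2kb luciferase were exposed to compounds at 15 concentrations for 24 h at 37 C/5% CO2. A luciferase reagent was added and luminescence recorded after 30 min.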

[9] = target: Nuclear receptor subfamily 1 group I member 3 (Homo sapiens) (UniProt Q14994); experiment: qHTS assay to identify small molecule agonists of the constitutive androstane receptor (CAR) signaling pathway (AID 1224839);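 note: HepG2 cells stably carrying human CAR and a CYP2B6 luciferase reporter; series mostly up to about 92 µM; nearly all actives have a fitted effect of over 15% in size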
Method in brief: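 Luminescence read-out (ONE-Glo, 30 min, room temperature) from double-stable HepG2-CYP2B6-hCAR cells exposed 24 h to 15-point compound series in presence of 0.75 uM PK11195 final.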

[10] = qHTS assay to identify small molecule antagonists of the estrogen related receptor signaling pathway with the pleiotropic PPARgamma coactivator (PGC) from Tox21 10K library - cell viability counter screen (AID 1224840; active = well fitted cell-killing curve with a large enough effect in the repeat runs, not every such curve was filed as active; note: nearly all actives have a fitted effect of over 40% in size)
Method in brief: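 Viability counter screen, PGC/ERR cells: 17.5 h compound exposure at 37 C, CellTiter-Fluor fluorescence endpoint.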

[11] = target: Luciferin 4-monooxygenase (Photinus pyralis) (UniProt P08659); experiment: qHTS assay to identify small molecule inhibitors of firefly luciferase (AID 1224835); note: nearly all actives have a fitted effect of over 25% in size; note: potency is the fitted concentration of half-maximal effect; for activity change, negative = inhibition: series mostly up to about 120 µM
Sequence of Luciferin 4-monooxygenase (Photinus pyralis) (P08659 whole entry, looked up): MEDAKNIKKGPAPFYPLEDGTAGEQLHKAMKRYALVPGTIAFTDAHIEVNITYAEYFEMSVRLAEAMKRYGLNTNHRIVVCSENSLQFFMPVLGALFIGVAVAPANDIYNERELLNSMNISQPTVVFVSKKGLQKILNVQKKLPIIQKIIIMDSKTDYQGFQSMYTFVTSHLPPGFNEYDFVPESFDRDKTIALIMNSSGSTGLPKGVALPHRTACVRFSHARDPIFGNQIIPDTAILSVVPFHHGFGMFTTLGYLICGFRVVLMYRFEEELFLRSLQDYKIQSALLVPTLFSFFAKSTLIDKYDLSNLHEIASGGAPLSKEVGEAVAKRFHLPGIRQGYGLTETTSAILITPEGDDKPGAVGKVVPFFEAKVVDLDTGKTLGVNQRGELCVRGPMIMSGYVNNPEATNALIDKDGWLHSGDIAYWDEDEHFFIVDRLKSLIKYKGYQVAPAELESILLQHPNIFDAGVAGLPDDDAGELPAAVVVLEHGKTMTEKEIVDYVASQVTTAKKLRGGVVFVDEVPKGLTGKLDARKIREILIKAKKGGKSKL
Method in brief: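 Biochemical qHTS: compounds run as interplate titrations against purified firefly enzyme, with D-luciferin and ATP each at its KM concentration. Light output recorded by CCD imaging.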

[12] = qHTS assay to identify small molecule agonists of the RXR signaling pathway - cell viability counter screen (AID 1159529); note: series mostly up to about 77 µM; nearly all actives have a fitted effect of over 50% in size
Method in brief: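 Luminescence from CellTiter-Glo (30 min, RT) measured viability in the same wells as the beta-lactamase reporter readout. Cells: GeneBLAzer RXR-alpha HEK 293T, 2% charcoal-stripped FBS. Compound exposure 16 hr, 37 C.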

[13] = qHTS assay to identify small molecule antagonists of the estrogen related receptor signaling pathway with the pleiotropic PPARgamma coactivator (PGC) from Tox21 10K library (AID 1224841; call rule not given here; note: series mostly up to about 92 µM; actives are mostly falling curves and most rising ones were filed inactive; nearly all actives have a fitted effect of over 50% in size)
Method in brief: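 In the PGC/ERR line, DMSO solutions of test chemicals are pin-delivered to 2,000 cells/well six hours after dispensing. Following eighteen hours' incubation, One-Glo reagent is added and luminescence recorded.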

[14] = qHTS assay to identify small molecule agonists of the estrogen related receptor signaling pathway with the pleiotropic PPARgamma coactivator (PGC) from Tox21 10K library (AID 1224842); note: nearly all actives have a fitted effect of over 15% in size
Method in brief: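 PGC/ERR reporter cell line, 2,000 cells per well, incubated 6 h at 37 C before 23 nL compound in DMSO was added. After 18 h at 37 C, One-Glo luminescence read following 30 min at room temperature.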

C[C@@H]1C[C@H]2[C@@H]3CCC4=CC(=O)C=C[C@]4(C)[C@@]3(F)[C@@H](O)C[C@]2(C)[C@H]1C(=O)CO
Potency [1]: inactive | Potency [2]: inactive | Potency [3]: inactive | Potency [4]: inactive | Potency [5]: inactive | Potency [6]: inactive | Potency [7]: inactive | Potency [8]: inactive | Potency [9]: inactive | Potency [10]: inactive

CCCCOC(=O)CCS
Potency [1]: inactive | Potency [2]: inactive | Potency [4]: inactive | Potency [5]: inactive | Potency [11]: inactive | Potency [6]: inactive | Potency [7]: inactive | Potency [8]: 24.3 µM (active) | Potency [9]: inactive | Potency [10]: inactive

CO[Si](C)(OC)OC
Potency [1]: inactive | Potency [2]: inactive | Potency [5]: inactive | Potency [11]: inactive | Potency [6]: inactive | Potency [7]: inactive

Nc1c(I)cc(I)c(C(=O)N(CCC(=O)O)c2ccccc2)c1I
Potency [12]: inactive | Potency [2]: inactive | Potency [3]: inactive | Potency [4]: inactive | Potency [5]: inactive | Potency [11]: inactive | Potency [6]: inactive | Potency [7]: inactive | Potency [8]: inactive | Potency [9]: inactive | Potency [10]: inactive

CCN(Cc1cccc(S(=O)(=O)O)c1)c1ccc(C(=C2C=CC(=[N+](CC)Cc3cccc(S(=O)(=O)[O-])c3)C=C2)c2ccccc2)cc1
Potency [1]: inactive | Potency [2]: inactive | Potency [3]: inactive | Potency [4]: inactive | Potency [5]: inactive | Potency [11]: 22.3 µM (active) | Potency [6]: inactive | Potency [7]: inactive | Potency [8]: inactive | Potency [9]: inactive | Potency [10]: inactive | Potency [13]: inactive | Potency [14]: inactive

C=CCCCCCCCCCCCCCCCC
activation [1]: 0.376% [at 6.98 µM] | activity change, negative = cytotoxicity [2]: 0.367% [at 8.39 µM] | activity, negative = inhibition [3]: -14.9% [at 8.39 µM] | activation [4]: -0.865% [at 8.36 µM] | viability change, negative = cytotoxic [5]: 0.934% [at 8.39 µM] | activity change, negative = inhibition [11]: 0.644% [at 10.5 µM] | viability change, negative = cytotoxic [6]: -0.127% [at 8.39 µM] | activity change, negative = cytotoxicity [7]: 3.23% [at 8.39 µM] | activation [9]: -5.43% [at 8.39 µM] | activity, negative = inhibition [13]: -28.3% [at 8.39 µM] | activation [14]: 0.156% [at 8.39 µM]

Nc1nccs1
Potency [1]: inactive | Potency [5]: inactive | Potency [11]: inactive | Potency [6]: inactive | Potency [7]: inactive | Potency [10]: inactive

C[C@]12CCC(=O)C=C1C=C[C@@H]1[C@@H]2CC[C@@]2(C)[C@H]1CC[C@@]21CCC(=O)O1
Potency [1]: inactive | Potency [2]: inactive | Potency [4]: inactive | Potency [5]: inactive | Potency [11]: inactive | Potency [6]: inactive | Potency [7]: inactive | Potency [9]: inactive | Potency [10]: inactive | Potency [13]: inactive | Potency [14]: inactive
